A short description of experiment [1]: qHTS of pediatric cancer cell lines to identify multiple opportunities for drug repurposing: Primary screen for TC32 cells (AID 1347089). Note: nearly all actives have a fitted effect of over 60% in size. The essentials:
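TC32 cells, 500-1,000/well in growth medium, compound-treated 48 h at 37 °C; viability from CellTiter-Glo luminescence. Primary screen: MIPE 11-point (0.78 nM–46 µM final), NPC 8-point (0.59 nM–46 µM final); confirmatory at 11-point dilutions.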

Experiment [2] in a line: qHTS of pediatric cancer cell lines to identify multiple opportunities for drug repurposing: Primary screen for DAOY cells (AID 1347090). Note: nearly all actives have a fitted effect of over 55% in size. The method in brief: (§1)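 Eight- or eleven-point concentration series, 48 h treatment at 37 degrees C in growth media; readout CellTiter-Glo luminescence. Potency and efficacy were taken from the concentration-response curves.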
A general note: Quantitative high-throughput screening tests each substance at several concentrations.

A short description of experiment [3]: qHTS of pediatric cancer cell lines to identify multiple opportunities for drug repurposing: Primary screen for SJ-GBM2 cells (AID 1347091). The method in brief: as §1
Experiment [4] is described as follows: qHTS of pediatric cancer cell lines to identify multiple opportunities for drug repurposing: Primary screen for A673 cells (AID 1347092). Note: nearly all actives have a fitted effect of over 45% in size. The method in brief: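 A673 cells (500-1,000 cells/well) were treated 48 hours at 37 degrees C with compounds at 11-point (0.78 nM to 46 µM) or 8-point (0.59 nM to 46 µM) dilutions. Viability read by CellTiter-Glo luminescence; concentration-response curves fitted.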

Experiment [5] is described as follows: qHTS of pediatric cancer cell lines to identify multiple opportunities for drug repurposing: Primary screen for BT-37 cells (AID 1347094). The essentials: (§2)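 ATP-based luminescence (CellTiter-Glo) quantifies viability after a 48-hour exposure. Compounds are dosed across 8 or 11 final concentrations; DMSO and 2.3 µM bortezomib serve as controls.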
Experiment [6] in a line: qHTS of pediatric cancer cell lines to identify multiple opportunities for drug repurposing: Primary screen for U-2 OS cells (AID 1347096). Note: nearly all actives have a fitted effect of over 50% in size. The method in brief:
(§3)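 Cells (500-1,000/well) in growth media were settled 5 h at 37 degrees C, then given compounds for 48 h. Viability was read as CellTiter-Glo luminescence. Primary runs used MIPE at 11 points (0.78 nM-46 µM) and NPC at 8 points (0.59 nM-46 µM); follow-ups used 11 points.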

Experiment [7] is described as follows: qHTS of pediatric cancer cell lines to identify multiple opportunities for drug repurposing: Primary screen for Saos-2 cells (AID 1347097). Note: nearly all actives have a fitted effect of over 40% in size. The method in brief: as §2
Experiment [8] is described as follows: qHTS of pediatric cancer cell lines to identify multiple opportunities for drug repurposing: Primary screen for SK-N-SH cells (AID 1347098). Note: nearly all actives have a fitted effect of over 65% in size. The essentials: (§4)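 Cells (500-1,000/well) rested 5 h, then received compounds for 48 h; metabolically active cells were measured by CellTiter-Glo luminescence. Final concentrations spanned up to 46 µM (MIPE, 11-point) or 0.59 nM-46 µM (NPC, 8-point) in primary screens, 11-point in follow-ups.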

Experiment [9] can be described thus: qHTS of pediatric cancer cell lines to identify multiple opportunities for drug repurposing: Primary screen for NB1643 cells (AID 1347099). Note: nearly all actives have a fitted effect of over 50% in size. The essentials: as §2
A short description of experiment [10]: qHTS of pediatric cancer cell lines to identify multiple opportunities for drug repurposing: Primary screen for LAN-5 cells (AID 1347100). The method in brief: as §3
Experiment [11] is described as follows: qHTS of pediatric cancer cell lines to identify multiple opportunities for drug repurposing: Primary screen for BT-12 cells (AID 1347101). Note: nearly all actives have a fitted effect of over 25% in size. The method in brief:
as §4

Experiment [12] in a line: qHTS of pediatric cancer cell lines to identify multiple opportunities for drug repurposing: Primary screen for Rh18 cells (AID 1347102). Note: nearly all actives have a fitted effect of over 65% in size. The essentials:
as §3

The nature of experiment [13]: qHTS of pediatric cancer cell lines to identify multiple opportunities for drug repurposing: Primary screen for OHS-50 cells (AID 1347103). Note: nearly all actives have a fitted effect of over 40% in size. The essentials: as §4
Experiment [14] can be described thus: qHTS of pediatric cancer cell lines to identify multiple opportunities for drug repurposing: Primary screen for RD cells (AID 1347104). Note: nearly all actives have a fitted effect of over 55% in size. The method in brief:
as §2

A short description of experiment [15]: qHTS of pediatric cancer cell lines to identify multiple opportunities for drug repurposing: Primary screen for NB-EBc1 cells (AID 1347095). The method in brief:
as §2

Experiment [16] in a line: qHTS of pediatric cancer cell lines to identify multiple opportunities for drug repurposing: Primary screen for SK-N-MC cells (AID 1347093). The essentials: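 Metabolically active cells were quantified by ATP-dependent luminescence (CellTiter-Glo, 15 min at room temperature) following 48 h treatment. Cells had been plated at 500-1,000 per well and settled for 5 h beforehand.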

Each structure is given as a SMILES string. Results filed as inconclusive are left out. Active and inactive are the calls of the source. Calls come from the whole dose curve; as a rule, active = well fitted curve in the direction sought with a large enough effect; inconclusive = small, poorly fitted or top-dose-only effect, or another doubt; inactive = no such curve, though single readings can be large; an effect the other way counts as inactive or inconclusive.
Potency is the fitted concentration of half-maximal effect.

`CC=C1NC(=O)[C@H]2CSSCCC=C[C@H](CC(=O)N[C@H](C(C)C)C(=O)N2)OC(=O)[C@H](C(C)C)NC1=O`: the Potency in [1] was 0.0587 µM (active); in experiment [2] it was 0.0296 µM (active); in experiment [3], 0.0148 µM (active); in experiment [4] it was 0.0118 µM (active); in experiment [5] it was 0.0109 µM (active); in [6] it was 0.0296 µM (active). Further, the Potency in [7] was 0.0118 µM (active); in experiment [8], 0.121 µM (active); in [9], 0.0093 µM (active); in [10], 0.0093 µM (active); in [11], 0.0122 µM (active); in experiment [12], 0.0053 µM (active). The Potency is 0.0193 µM (active) in experiment [13] and 0.0148 µM (active) in experiment [14].
For `CC(C)[C@H](C(=O)Nc1ccc(C(=O)NO)cc1)c1ccccc1`, the Potency was 3.3 µM (active) in [1]; 1.87 µM (active) in experiment [2]; 0.59 µM (active) in experiment [3]; 1.18 µM (active) in experiment [4]; 2.17 µM (active) in experiment [5]; 0.526 µM (active) in experiment [15]. For the same compound, the Potency in [6] was 1.18 µM (active); in experiment [7] it was 1.48 µM (active); in experiment [8], 2.41 µM (active); in [9], 0.418 µM (active); in experiment [10] it was 0.526 µM (active); in [11], 3.06 µM (active). Besides, the Potency in experiment [12] is 0.743 µM (active); in [13], 1.22 µM (active).
For `OCc1ccc(-c2ccc(-c3ccc(CO)s3)o2)s1`, the Potency entry in experiment [1], in experiment [5], in experiment [6], in [7] and in experiment [12] was “inactive” each time. Further, the Potency in experiment [2] was 9.35 µM (active); in experiment [3] it was 16.6 µM (active); in experiment [4] it was 0.148 µM (active); in experiment [15] it was 14.8 µM (active); in [8], 21.5 µM (active); in [9] it was 26.4 µM (active). For the same compound, the Potency in experiment [11] is 30.6 µM (active).
As for `Nc1ccn([C@@H]2CS[C@H](CO)O2)c(=O)n1`, the Potency entry in experiment [1], in experiment [2], in experiment [3], in [4], in experiment [5] and in experiment [15] was “inactive” in each case. Further, the Potency result in experiment [6], in experiment [7], in [8], in experiment [9], in experiment [10] and in experiment [11] was “inactive” throughout. The Potency result in experiment [12], in experiment [13] and in [14] was “inactive” throughout.
Turning to `CC(C)c1ccc(Cn2ccc3c4c(N)nc(NC5CC5)nc4ccc32)cc1`, the Potency in experiment [1] is 4.15 µM (active); in experiment [2] it was 14.8 µM (active); in experiment [3], 3.72 µM (active); in [4], 2.96 µM (active); in [5], 12.2 µM (active); in [6], 18.7 µM (active). In addition, the Potency was 4.69 µM (active) in experiment [7]; 21.5 µM (active) in experiment [8]; 18.7 µM (active) in experiment [9]; 18.7 µM (active) in experiment [10]; 4.32 µM (active) in experiment [11]; 18.7 µM (active) in experiment [12]. Further, the Potency in experiment [13] was 4.85 µM (active); in experiment [14] it was 14.8 µM (active).
On to `O=C(O)CCCc1c[nH]c2ccccc12`, for which the Potency result in [1], in experiment [2], in experiment [3], in experiment [4], in experiment [16] and in experiment [6] was “inactive” in each case. In addition, the Potency entry in experiment [7], in experiment [8], in experiment [12], in experiment [13] and in [14] was “inactive” throughout. For the same compound, in experiment [15], the Potency is 18.7 µM (active).
Turning to `O=C(NCCCNc1nc(Nc2cccc(NC(=O)N3CCCC3)c2)ncc1I)c1cccs1`, the Potency in experiment [1] was 2.62 µM (active); in experiment [2] it was 14.8 µM (active); in [3] it was 2.96 µM (active); in [4] it was 7.43 µM (active); in experiment [5] it was 24.3 µM (active); in experiment [15] it was 23.5 µM (active). Moreover, the Potency in experiment [7] was 3.32 µM (active); in experiment [8], 17.1 µM (active); in [9], 11.8 µM (active); in experiment [10], 0.833 µM (active); in [11] it was 24.3 µM (active); in experiment [13] it was 24.3 µM (active). In addition, the Potency in experiment [14] is 16.6 µM (active). In addition, the Potency result in experiment [6] is “inactive”.
As to `COc1cccc(Nc2c(C(N)=O)cnc3c(C)cc(S(=O)(=O)c4cccc(C(=O)N(C)C)c4)cc23)c1`, the Potency entry in [1], in experiment [2], in experiment [3], in experiment [4], in [5] and in [15] was “inactive” in each case. For the same compound, the Potency result in [6], in [7], in experiment [12] and in experiment [14] was “inactive” in each case. Besides, in experiment [13], the Potency is 10.6 µM (active).
In the case of `C=CC(=O)Nc1cc2c(Nc3ccc(F)c(Cl)c3)ncnc2cc1C#CC(C)(C)N1CCN(C)CC1`, the Potency is 11.7 µM (active) in experiment [1]; 5.9 µM (active) in experiment [2]; 2.96 µM (active) in [3]; 1.48 µM (active) in experiment [4]; 3.85 µM (active) in experiment [5]; 2.96 µM (active) in experiment [15]. In addition, the Potency was 7.43 µM (active) in experiment [6]; 4.18 µM (active) in [7]; 3.83 µM (active) in experiment [8]; 0.526 µM (active) in experiment [9]; 2.96 µM (active) in [10]; 21.7 µM (active) in experiment [11]. For the same compound, the Potency in experiment [12] is 4.69 µM (active); in [13], 3.85 µM (active); in [14], 5.9 µM (active).
Turning to `C1=CCOCc2cc(ccc2OCCN2CCCC2)Nc2nccc(n2)-c2cccc(c2)OCC1`, the Potency in [1] was 14.7 µM (active); in experiment [2], 14.8 µM (active); in [3], 3.72 µM (active); in [4], 2.35 µM (active); in experiment [5], 12.2 µM (active); in experiment [15], 7.43 µM (active). The Potency in experiment [7] was 5.26 µM (active); in experiment [8] it was 7.64 µM (active); in [9], 7.43 µM (active); in [10] it was 2.64 µM (active); in experiment [11], 7.69 µM (active); in experiment [12] it was 7.43 µM (active). The Potency in [13] was 2.17 µM (active). Besides, in [6], the Potency result was “inactive”.
Turning to `C=C1C(=CC=C2CCCC3(C)[C@@H]([C@H](C)C=CC=CC(O)(CC)CC)CC[C@@H]23)C[C@@H](O)C[C@@H]1O` (stereo partly specified), the Potency entry in experiment [1] and in experiment [12] was “inactive” each time. The Potency was 23.5 µM (active) in experiment [2]; 20.9 µM (active) in experiment [3]; 18.7 µM (active) in experiment [4]; 6.62 µM (active) in [16]; 18.7 µM (active) in experiment [15]; 14.8 µM (active) in experiment [9]. Also, the Potency in experiment [10] is 14.8 µM (active); in experiment [13], 24.3 µM (active); in [14], 26.4 µM (active).
With `O=C(C=Cc1cccc(S(=O)(=O)Nc2ccccc2)c1)NO`, the Potency in experiment [1] was 9.54 µM (active); in experiment [2] it was 8.55 µM (active); in experiment [3] it was 2.15 µM (active); in experiment [4], 4.29 µM (active); in experiment [5], 7.03 µM (active); in [15] it was 1.91 µM (active). Also, the Potency was 5.4 µM (active) in [6]; 6.79 µM (active) in experiment [7]; 6.22 µM (active) in experiment [8]; 0.679 µM (active) in [9]; 1.21 µM (active) in experiment [10]; 11.1 µM (active) in experiment [11]. In addition, the Potency in experiment [12] was 1.91 µM (active); in experiment [13], 3.95 µM (active); in experiment [14], 9.59 µM (active).

Source of the values: PubChem BioAssay (NCATS).
